Only some compounds are listed: those with a hit (about 1.6% of all), similar ones and a draw of the others.
GC-A act – GC-A stimulated cGMP production enhancers – HEK293 GC-A cells, cGMP TR-FRET, EC30 ANP, primary screen. Atrial natriuretic peptide receptor 1 (Homo sapiens), P16066. 0% at EC30 ANP, 100% saturating ANP. activation, % at 10 µM. actives 0.14% (n = 370,000). AID 1671463, 2021; in the data active = activation above about 40%
V-ATPase pH – regulators of yeast V-ATPase proton pumping, primary screen, pHLuorin cytosolic pH fluorescence; S. cerevisiae; response, % at 10 µM; actives 0.37% (n = 350,000); in the data active = response mostly above about 7.3%, no sharp cut-off; inactive = mostly below about 5.4%; note: actives read high
GC-B act – human GC-B receptor activators, primary screen, HEK293 GC-B cells, cGMP TR-FRET, EC30 CNP; 0% at EC30 CNP, 100% saturating CNP; activation, % at 10 µM; actives 0.11% (n = 370,000); AID 1920062, 2024;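 active = activation at 10 µM reaching about 35% in either raw or pattern-adjusted values, limit read from the data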
NR1D1 modulator – modulators of Rev-erb alpha DNA binding, primary screen, biochemical, FITC-DNA, fluorescence polarization, uHTS; actives 0.79% (n = 370,000); Rev-erbα–FITC-DNA binding, 90 min; Nuclear receptor subfamily 1 group D member 1 (Homo sapiens), P20393; activity, % at 10 µM;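 active = activity above about 14%, limit read from the data; passing the limit was not always enough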
PG9 Ab binder – binders of HIV-1 gp120 antibody PG9, primary screen, biochemical, TR-FRET; TR-FRET gp120-PG9 antibody binding; inhibition, % at 6.7 µM; actives 0.43% (n = 360,000); in the data active = inhibition above about 8.5%
Of the large screens only hits and unclear results are named; the others gave an inactive call.

O=C(O)c1ccc(C2NCC(c3ccccc3Cl)c3c2[nH]c2ccccc32)cc1 (stereo unspecified)	GC-A act 54
CC(C)(COC(=O)c1ccccc1)N1CC2CCC(C1)O2	V-ATPase pH 19
CCN1C(=S)N[C@@H](c2cccs2)C(C(=O)OC)=C1C	GC-B act 35
Cc1ccc(S(=O)(=O)N2CCN(c3ncnc4scc(-c5ccccc5)c34)CC2)cc1	none
CCOC(=O)C(NC(C)=O)(Nc1ccc(F)cc1)C(F)(F)F (stereo unspecified)	none
Cc1ccc(SCC(=O)NCCSC(C)(C)C)cc1	V-ATPase pH 19
CC(C)(C)C(=O)OCc1nc(-c2ccc(C(F)(F)F)cc2)cs1	V-ATPase pH 21
Oc1ccc(-c2[nH]ncc2-c2ccc(Br)cc2)c(O)c1	GC-A act 67
Cn1nc(C(=O)Nc2ccccc2)c2c1-c1ccccc1S(=O)(=O)C2	V-ATPase pH 14.0
O=C(CSc1nnc(-c2cccs2)o1)OC1CCCCC1	none
Cc1ccc2c(c1)C(CS(=O)(=O)NC1CCCC1)NC2 (stereo unspecified)	none (no result: V-ATPase pH, PG9 Ab binder)
O=C(CSc1nc2sc3c(c2c(=O)n1-c1ccc(Cl)cc1)CCC3)Nc1ccc(C(=O)O)cc1	none (no result: V-ATPase pH, PG9 Ab binder)
Cc1ccccc1C(=O)NC1CCCCN(Cc2ccc(Cl)cc2)C1=O (stereo unspecified)	none (no result: V-ATPase pH, PG9 Ab binder)
CCN1C(=O)CC(N2CCOCC2)C1=O (stereo unspecified)	none
Cn1c(SCCc2ccccc2)nnc1-c1ccco1	none (no result: V-ATPase pH, PG9 Ab binder)
CN(CCC(=O)c1ccccc1)CCC(=O)c1ccccc1	GC-A act 63
COc1ccc(CCNC(=O)c2cc(-c3ccccc3OC)on2)cc1OC	none
O[C@H](COc1cccc(C(F)(F)F)c1)CN1CCC(C(O)(c2ccccc2)c2ccccc2)CC1	none (no result: V-ATPase pH, PG9 Ab binder)
CCS(=O)(=O)NCC(c1cccnc1)N1CCN(c2ccccc2)CC1 (stereo unspecified)	V-ATPase pH 21
O=c1c(Cl)c(Cl)cnn1Cc1nnc(-c2ccc(Cl)cc2)o1	GC-A act 49.3
Cc1cc(C)c(C)c(S(=O)(=O)ON2C(=O)c3ccccc3C2=O)c1C	GC-A act 42, GC-B act 47
N#C/C(C(=O)Nc1ccc(Cl)cc1)=C(/S)Nc1ccccc1	GC-A act 58
Cc1ccccc1Nc1nnc(SCC(=O)N(C)C2CCS(=O)(=O)C2)s1 (stereo unspecified)	V-ATPase pH 16
Cc1nc(SCC(=O)NCC2CCCO2)c2c(C)c(C)sc2n1 (stereo unspecified)	V-ATPase pH 13
Cc1cc(Nc2cccc(Cl)c2Cl)n2ncnc2n1	GC-B act 39
O=C(NC1CCCCN(Cc2cccc(F)c2)C1=O)c1ccc(-c2ccccc2)cc1 (stereo unspecified)	none (no result: V-ATPase pH, PG9 Ab binder)
O=C(NCC(c1ccccc1)c1ccccc1)[C@H](Cc1ccccc1)NC1(C(=O)NC2CCCCC2)CCOCC1	none (no result: V-ATPase pH, PG9 Ab binder)
CCCC(=O)N1CCC[C@]2(CC[C@@H](CCC(=O)N(CC)CC)O2)C1	none (no result: V-ATPase pH, PG9 Ab binder)
Cn1c(O)c(N=NC(=N)N)c2ccccc21	none
Cc1ccc(-c2cc(-c3nnc(SCC(=O)N4CCOCC4)n3N)[nH]n2)cc1	none (no result: V-ATPase pH, PG9 Ab binder)
Cc1cc(C)n2nc(SCC(=O)c3c(N)n(CC(C)C)c(=O)n(C)c3=O)nc2n1	V-ATPase pH 17
COC(=O)C(NNc1ccccc1C)(NC(=O)c1ccc(F)cc1)C(F)(F)F (stereo unspecified)	V-ATPase pH 8.7
COCCNC(=O)CSc1ccc(C)cc1	none

From PubChem
